From PubChem BioAssay (EPA / NIEHS)
Inconclusive results are not listed. Calls of active or inactive are those of the source. Rule for the calls: active = hit-call score of the fitted dose curve at least 0.9, where 1 is the maximum; inconclusive = response in the unintended direction; inactive = score below 0.9.

Test: ACEA_AR_agonist_AUC_viability: ACEA Biosciences xCELLigence Real-Time Cell Analysis on Androgen Receptor Agonism for Viability (AID 2283775);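 for AC50: viability read 80 hours after compound addition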
Outline: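 Real-time impedance tracking of 22Rv1 growth, readings every 5 min for 5 h then hourly; area-under-curve viability endpoint at 80 hours, relative to DMSO. Compounds at eight concentrations, 1:4 steps, top 100 uM, n = 2.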

Row | SMILES | AC50 | outcome
1 | O=c1[nH]sc2ccccc12 | 14.1 µM (active) | 
2 | CCCCOC(=O)CC(CC(=O)OCCCC)(OC(C)=O)C(=O)OCCCC |  | inactive
3 | Cc1occc1C(=O)Nc1ccc(C(=O)N2CCC(F)(F)/C(=C\C(=O)N3CCC(N4CCCCC4)CC3)c3ccccc32)cc1 | 31.2 µM (active) | 
4 | O=C(O)Cn1c(=O)n(Cc2ccc(Br)cc2F)c(=O)c2ccc(Cl)cc21 |  | inactive
5 | Cc1ncc(CO)c(CO)c1O |  | inactive
6 | Cc1cc(F)ccc1-c1cc(N2CC[C@@H](O)[C@H]2CO)ncc1N(C)C(=O)C(C)(C)c1cc(C(F)(F)F)cc(C(F)(F)F)c1 | 8.51 µM (active) | 
7 | Clc1ccccc1C(c1ccccc1)(c1ccccc1)n1ccnc1 | 16.9 µM (active) | 
8 | CN1C(=O)CC[C@H]1c1cccnc1 |  | inactive
9 | COc1cccc([C@H](O)C2CCN(CCc3ccc(F)cc3)CC2)c1OC | 50 µM (active) | 
10 | CCCCCCCCCCCO | 90.2 µM (active) | 
11 | Cc1oc2c(NC(=O)c3c(Cl)cccc3Cl)cccc2c1C(C)(C)O | 22.8 µM (active) | 
12 | c1ccc(C[n+]2cccc3ccccc32)cc1 | 50 µM (active) | 
13 | O=C(O)c1ccccc1-n1cc(C(=O)O)c(=O)c2cc(Nc3c(F)cc(F)cc3Cl)c(Cl)cc21 |  | inactive
14 | CCN(Cc1cccnc1)C(=O)c1cccc(Cl)c1[C@]1(C)C(=O)N(Cc2ccc(OC)cc2OC)c2ccc(Cl)cc21 | 23.8 µM (active) | 
15 | CC(C)(O)c1ccc(CNC(=O)c2cccnc2Oc2ccc3nonc3c2)cc1 |  | inactive
16 | CC[C@@H]1C[C@H](N(Cc2cc(C(F)(F)F)cc(C(F)(F)F)c2)C(C)=O)c2cc(C(F)(F)F)ccc2N1C(=O)OC(C)C |  | inactive
17 | O=CCCCC=O | 35.2 µM (active) | 
18 | Cc1ccc2oc(CN(Cc3ccccc3)C(=O)Nc3c(F)cc(F)cc3F)c(-c3ccc(Cl)cc3)c2c1 | 9.77 µM (active) | 
19 | CCCCCCCCOc1ccc(C(=O)c2ccccc2)c(O)c1 | 68.2 µM (active) | 
20 | O=C1c2ccccc2C(=O)N1CCc1noc(-c2ccc(CN3CCCCCC3)s2)n1 | 13.2 µM (active) | 
21 | Cc1ccc(C(C)C)cc1 |  | inactive
22 | CN(C)C(=O)C1(N2CCCCC2)CCN(CC[C@@]2(c3ccc(Cl)c(Cl)c3)CN(C(=O)c3ccccc3)CCO2)CC1 | 10.5 µM (active) | 
23 | CCO[Si](CCCNC(N)=O)(OCC)OCC |  | inactive
24 | CCCCOC(=O)c1ccc(O)cc1 | 69.5 µM (active) | 
25 | O=C(OCCCCCCOC(=O)c1ccccc1)c1ccccc1 | 74 µM (active) | 
26 | Clc1cc(Cl)c2c(c1)N=C1CCCCCN1C2 |  | inactive
27 | COc1ccc2cc(S(=O)(=O)N[C@H](CC(=O)N[C@H](Cc3ccc(CN4[C@H](C)CCC[C@@H]4C)cc3)C(=O)N(C)C(C)C)c3ccc4c(c3)OCO4)ccc2c1 | 9.68 µM (active) | 
28 | Cc1cccc2ccccc12 |  | inactive
29 | CN1C(=O)N(c2ccccc2Br)Cc2cnc(Nc3ccc4c(c3)OCC(CO)O4)nc21 (centres undefined) | 20.5 µM (active) | 
